Assay outcomes: PubChem, National Center for Advancing Translational Sciences (NCATS)
Pf growth 96h: inhibits malaria parasite growth, 96 h; P. falciparum luciferase reporter growth, 96 h; Potency, µM (top dose mostly 28.7 µM), for inactives: at the highest dose activity change, negative = inhibition, most hits filed as inhibitors; 6.9% of 320,000 active; active = well fitted inhibition curve with a large enough effect; inconclusive = small, poorly fitted or top-dose-only effect, or another doubt; inactive = no such curve, though single readings can be large or run the other way; also: % is scaled to controls: 0 for no effect and ±100 for the full control effect
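Cell-based qHTS: luciferase-tagged P. falciparum in erythrocytes (2% hematocrit, 0.05% parasitemia final) incubated with compounds for 96 hours, 37 C, 5% CO2; luciferase detection reagent then added and luminescence measured.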
RE007 growth inh: less growth of the S. pombe RE007 Vpr strain. S. pombe RE007 Vpr strain, BacTiter-Glo ATP luminescence, 24 h. Potency, µM (series often up to 92.2 µM), inactives show at the highest dose activity change, negative = less growth, most hits filed as inhibitors. 0.21% of 360,000 active. AID 651644; active = well fitted falling curve with a large enough effect; inconclusive = small, poorly fitted or top-dose-only effect; inactive = no such curve, though single readings can be large or run the other way; also: % is scaled to controls: 0 for no effect and ±100 for the full control effect; nearly all actives have a fitted effect of over 50% in size
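Fission yeast RE007 carrying one integrated HIV-1 vpr copy, seeded at OD 0.01 in PMG+AL medium with 23 nL pinned compound. Grown 24 h at 30 degrees; viability read by BacTiter-Glo luminescence after 5 min.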
NS1 inh: influenza NS1 inhibition. Potency, µM (doses to about 46.1 µM), for inactives: at the highest dose activity, positive = more growth. 0.4% of 270,000 active. AID 2326; also: actives are rising curves; nearly all actives have a fitted effect of over 50% in size
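Read-out: OD600 growth recovery of NS1-expressing budding yeast. Cells grown overnight at 30C in -URA glucose medium, washed, resuspended and diluted 1:100 in 2% galactose assay medium, pH 6.0. Same strain lacking NS1 served as positive control.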
SARS PLP yeast: SARS-CoV PLP inhibition in yeast. S. cerevisiae expressing SARS-CoV PLpro, growth rescue. 0.19% of 330,000 active. Potency, µM (titrated, usually from 32.9 µM), for the others: at the highest dose activity, positive = growth rescue, usual class: activators; also: 0% is about no effect; nearly all actives have a fitted effect of over 55% in size
Pf growth 48h: P. falciparum growth inhibition at 48 hours (one generation); 5.9% of 310,000 active; AID 504832; P. falciparum luciferase growth in erythrocytes, 48 h; Potency, µM (doses to about 28.7 µM), inactives show at the highest dose activity change, negative = inhibition, hits mostly inhibitors; active = well fitted inhibition curve with a large enough effect; inconclusive = small, poorly fitted or top-dose-only effect, or another doubt; inactive = no such curve, though single readings can be large or run the other way; also: % is scaled to controls: 0 for no effect and ±100 for the full control effect
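Luciferase-expressing parasites in RBCs, 2% Hct / 0.1% parasitemia final; RPMI 1640 + 0.5% Albumax; 37 C, 5% CO2, one generation; luminescence read-out, lower signal = inhibition.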
An asterisk follows results filed as active; ? = inconclusive; . = no result given; [ ] = remark or other dose. Hits are enriched below; roughly 9.5% of the tested compounds scored in any of these assays. Unless noted, calls follow the shape of the full dose curve. Potency is read from the fitted curve at half-maximal effect.

SMILES	Pf growth 96h	RE007 growth inh	NS1 inh	SARS PLP yeast	Pf growth 48h
CCOC(=O)c1c(CN2CCN(C)CC2)n(C)c2cc(Br)c(OC)cc12	-25%	-10%	-4%[9.22 µM]	-6%	15µM*
COc1cc2c(cc1OC)C1=C(C#N)COCN1CC2	3.7µM*	5%	13%	2%	?
CCOC(=O)c1ccc(NC(=O)NCc2ccccn2)cc1	-7%	24%	-2%	0%	-11%
CC(=O)CC(c1ccccc1)S(=O)(=O)c1ccc([N+](=O)[O-])cc1 (stereo unspecified)	38%	-2%	0%	0%	32%
O=C(c1ccoc1)N1CCN(c2cc(-c3ccccc3)nc3cc(-c4ccc(Br)cc4)nn23)CC1	.	38%	.	.	.
COc1cccc(/C=N/NC(=O)c2c(-c3ccccc3)noc2C)c1O	?	27%	-65%	-1%	5.9µM*
COC(=O)C1=C(c2ccc(OCc3ccccc3)cc2)C[C@@H]2CC[C@H]1N2C(=O)NCc1ccc(C(C)(C)C)cc1	.	-5%	.	.	.
CCSC1=N/C(=C/c2ccsc2)C(=O)N1c1ccccc1	7.4µM*	4%	-1%	-22%	20%
CCOC(=O)N1CCC(N2CCCC(C(=O)c3ccc4cc(OC)ccc4c3)C2)CC1 (stereo unspecified)	?	-21%	0%	2%	8.3µM*
Cc1nc(SCc2ccccc2)c(C(F)(F)F)c(=O)[nH]1	5.2µM*	6%	17%	-7%	8%
Cc1nc(-c2cccc(S(=O)(=O)N3CC(C)OC(C)C3)c2)cs1 (stereo unspecified)	?	8%	-13%	-7%	-9%
COCCNC(=O)N1[C@H]2CC[C@@H]1C(C(=O)OC)=C(c1ccc(-c3ccccc3)c(F)c1)C2	?	7%	.	-1%	?
O=C(Nc1ccc(F)cc1F)c1cccn(Cc2ccccc2)c1=O	81%	17%	.	0%	15µM*
O=C(CSc1ccc(Cl)cc1)Nc1ccc(-c2nc3ccccc3[nH]2)cc1	10%	2%	-4%	3%	4.1µM*
C/C(=N\NC(=S)Nc1ccccc1C)c1cc2ccccc2o1	7.4µM*	-14%	6%	0%	?
c1csc(CN2CCNCC2)c1	10µM*	21%	.	-3%	16%
O=c1c2ccccc2nc(/C=C/c2ccc3c(c2)OCO3)n1-c1ccccc1	10µM*	5%	-2%	4%	?
C[C@@H](CNC1CCCCC1)OC(=O)c1ccccc1	2.6µM*	.	.	.	2µM*
COc1ccccc1CNC(=O)CCNC(=O)c1ccco1	22%	20%	.	-3%	?
COc1cc(-c2nc(-c3ccccc3)c(-c3cc([N+](=O)[O-])ccc3C)[nH]2)cc(OC)c1OC	?	-7%	?	4%	2.6µM*
COc1ccc(NC(=O)COC(=O)c2c(-c3ccccc3)noc2C)cc1	10µM*	7%	-6%	1%	?
O=C(Nc1ccccc1)NC1CCN(Cc2c(F)cccc2Cl)CC1	-29%	-7%	-1%	-2%	-7%
CCOc1ccc(S(=O)(=O)N(CC(=O)NCc2ccncc2)c2ccc(C)cc2)cc1	?	-1%	-1%	3%	-11%
COc1ccc(NC(=S)N2CCC(N(C)CC3CCCO3)CC2)cc1Cl (stereo unspecified)	6.6µM*	12%	6%	-8%	36%
O=C(NCCc1ccccn1)c1ccc(OC2CCN(CCc3ccccc3)CC2)cc1	8%	-15%	-3%	-3%	45%
SMILES	Pf growth 96h	RE007 growth inh	NS1 inh	SARS PLP yeast	Pf growth 48h
CCOc1ccc(C(C)(C)C)cc1S(=O)(=O)N1CC(C)OC(C)C1 (stereo unspecified)	.	-3%	-68%	-2%	12µM*
COC(=O)C1=C(c2ccc(F)cc2OCc2ccccc2)C[C@@H]2CC[C@H]1N2C(=O)NC1Cc2ccccc2C1	1.7µM*	2%	.	1%	?
Cc1c(C(=O)NC(C)C)c(-c2ccccc2)nn1-c1ccccc1	-25%	-15%	-11%	8%	-5%
Cc1c(Cl)cccc1NC(=S)N1CCN(C(=O)C2CCCO2)CC1 (stereo unspecified)	49%	-3%	-3%	2%	-7%
Cc1ccc(Nc2nc(N)nc(CN3CCN(Cc4ccc5c(c4)OCO5)CC3)n2)c(C)c1	?	19%	-5%	3%	12µM*
COc1ccc(F)cc1S(=O)(=O)Nc1cc2c3c(c1)CCN3C(=O)CC2	-5%	-7%	.	5%	10%
CCC(C)(C)n1nnnc1CN1CCC(NC(=O)c2ccc(Br)cc2)CC1	4.1µM*	-6%	-22%	24%	?
COc1ccc(OCC(=O)Nc2ccc(S(=O)(=O)Nc3cc(C)on3)cc2)cc1	1%	1%	.	2%	-4%
COc1ccc([C@H]2C[C@@H](O)C[C@@H](CCn3cc(-c4ccccc4)nn3)O2)cc1	.	0%	.	.	.
CCCCN1C(=O)C(CC(=O)NCCc2ccccn2)CC(C(=O)N(CC)CC)=C1C (stereo unspecified)	.	6%	.	.	.
COC(=O)c1cn(-c2nc3ccccc3s2)nn1	.	-26%	.	.	.
COc1cccc(C(=O)OCn2nnc3ccccc3c2=O)c1OC	3%	-5%	-21%	0%	6%
S=C(Nc1ccc(-c2nc3ccccc3[nH]2)cc1)Nc1cccnc1	-55%	-28%	11%	-8%	?
CC(C)(O)c1[nH]c2ccc(C#N)cc2c1C(C)(C)O	-4%	9%	-11%	-7%	24%
O=C(COc1ccc2oc(-c3ccccc3)cc(=O)c2c1)Nc1ccccc1	3.7µM*	9%	-1%	14%	13%
COC(=O)C1=C(c2cccc(OCc3ccccc3)c2)C[C@@H]2CC[C@H]1N2C(=O)NCc1ccccc1OC	?	-3%	.	-4%	7.4µM*
CCNC(=O)C1(C)CCCN(Cc2cc3ccccc3o2)C1 (stereo unspecified)	.	-10%	.	.	.
COCCN(Cc1nc2ccccc2c(=O)[nH]1)C(=O)COc1cccc(C(C)=O)c1	?	-6%	.	2%	?
Cc1cc(C)c(S(=O)(=O)c2c(C)cccc2C)c(OCC(C)C)n1	12µM*	-1%	-39%	-26%	12µM*
CC(C)CNC(=O)C1(C)CCCCCN1Cc1ccccc1-c1ccccc1 (stereo unspecified)	.	-2%	.	.	.
COP(=O)(OC)C(Nc1ccc(Cl)cc1)c1ccccc1 (stereo unspecified)	0%	3%	0%	4%	0%
